Data published in PubChem BioAssay (Tox21).
“And” between values parts separate entries of the source, which are not always exact repeats. Equal values may be shown once. Results filed as inconclusive are left out. Where a call stands in place of a potency, no number is given. Unmarked numbers belong to inactive results. The source made the active and inactive calls. The call rests on the fitted dose curve; in most records, active means well fitted curve in the direction sought with a large enough effect in the repeat runs; inconclusive means weak or mixed curves; inactive means no such curve, though single readings can be large; an effect the other way counts as inactive or inconclusive.

Experiments:
[1] = biological target: Nuclear receptor subfamily 1 group I member 2 (Rattus norvegicus) (UniProt Q9R1A7); assay: Rat pregnane X receptor (rPXR) activation by small molecules, qHTS assay (AID 1346983); conditions: rPXR luciferase reporter cells, One-Glo luminescence, 24 h; max activation: hits give high values; further: nearly all actives have a fitted effect of over 20% in size
In short: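 Cell-based rPXR luciferase reporter assay, 2,000 cells per well, rested 5hr at 37 C before compound addition in DMSO, then 24 hr at 37 C. One-Glo reagent was added and luminescence read after 30 min at room temperature.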

[2] = biological target: Nuclear receptor subfamily 1 group I member 2 (Homo sapiens) (UniProt O75469); assay: CYP3A4 induction through human pregnane X receptor (PXR) by small molecules, qHTS assay (AID 1346984); further: nearly all actives have a fitted effect of over 40% in size; further: potency means the concentration at half of the fitted maximal effect
In short: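 Steps: seed DPX-2 cells, 5 hr at 37C; pin-transfer compounds; 24 hr at 37C; add Luciferin-IPA (3uM final), 3 hr at 37C; add One-Glo, 30 min RT; read luminescence.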

[3] = biological target: Nuclear receptor subfamily 1 group I member 2 (Homo sapiens) (UniProt O75469); assay: Human pregnane X receptor (PXR) activation by small molecules, qHTS assay (AID 1346985); further: nearly all actives have a fitted effect of over 40% in size; further: potency means the concentration at half of the fitted maximal effect
In short: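 DPX-2 cells (HepG2 co-transfected with a PXR response element and a CYP3A4-promoter luciferase construct) were seeded at 2,000 per well, rested 5 hr at 37C, then exposed to DMSO-dissolved compounds for 24 hr. Activation was read as luciferase luminescence.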

Nuclear receptor subfamily 1 group I member 2 (Rattus norvegicus), sequence (Q9R1A7 whole entry, looked up): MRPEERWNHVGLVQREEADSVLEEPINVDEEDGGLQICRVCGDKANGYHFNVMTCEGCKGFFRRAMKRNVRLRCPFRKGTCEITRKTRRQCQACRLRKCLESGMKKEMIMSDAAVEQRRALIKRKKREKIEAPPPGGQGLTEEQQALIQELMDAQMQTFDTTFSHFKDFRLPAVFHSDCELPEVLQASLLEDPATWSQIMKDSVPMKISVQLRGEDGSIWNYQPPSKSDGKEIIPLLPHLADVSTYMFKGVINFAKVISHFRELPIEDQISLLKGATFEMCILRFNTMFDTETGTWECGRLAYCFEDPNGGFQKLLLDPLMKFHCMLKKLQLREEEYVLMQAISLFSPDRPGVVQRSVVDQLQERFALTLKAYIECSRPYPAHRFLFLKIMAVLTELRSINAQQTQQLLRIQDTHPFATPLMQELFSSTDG

SMILES | max activation [1] | Potency [2] | Potency [3]
C=C1[C@H](CO)[C@@H](O)C[C@@H]1n1cnc2c(=O)[nH]c(N)nc21 | -2.99% | inactive | inactive
CCN(CC)CCOC[C@H]1O[C@@H](O)[C@H](OCCN(CC)CC)[C@@H](O)[C@@H]1O | -3.03% | inactive | inactive
CCN(CC)C(=O)[C@]1(c2ccccc2)C[C@@H]1CN | -2.63% | inactive | inactive
CC(C)c1ncc([N+](=O)[O-])n1C | -4.41% | inactive | inactive
CCC1OC(=O)C[C@@H](O)[C@H](C)[C@@H](O[C@@H]2O[C@H](C)C[C@H](N(C)C)[C@H]2O)[C@@H](CC=O)C[C@@H](C)C(=O)/C=C/[C@]2(C)OC2C1C (some centres undefined) | -4.15% | inactive | inactive
O=C(O)c1cc(=O)c2c3nc4ccccc4oc-3cc(=O)c2[nH]1 | -7.15% | inactive | inactive
C=CC1=C(C(=O)O)N2C(=O)[C@@H](NC(=O)/C(=N\O)c3csc(N)n3)[C@H]2SC1 (stereo in doubt) | -3.55% | inactive | inactive
CCOc1ccc(S(=O)(=O)O)c2cccnc12 | -0.221% | inactive | inactive
N[C@@H](Cc1cnc[nH]1)C(=O)O | -4.66% | inactive | inactive
CO/N=C(\C(=O)N[C@@H]1C(=O)N2C(C(=O)O)=C(CSc3nc(C)c(CC(=O)O)s3)CS[C@H]12)c1csc(N)n1 | -4.17% | inactive | inactive
CC1=C(/C=C/C(C)=C/C=C/C(C)=C/C=C/C=C(C)/C=C/C=C(C)/C=C/C2=C(C)CCCC2(C)C)C(C)(C)CCC1 | -2.1% | inactive | inactive
COC1[C@@H](O[C@@H]2O[C@H](C)[C@@H](O[C@H]3C[C@@](C)(O)[C@H](OC(=O)CC(C)C)[C@H](C)O3)[C@H](N(C)C)[C@H]2O)[C@@H](CC=O)C[C@@H](C)[C@@H](O)/C=C/C=C/C[C@@H](C)OC(=O)C[C@H]1OC(C)=O (some centres undefined) | -1.32% | inactive | inactive
CC[C@H]1OC(=O)C[C@@H](O)[C@H](C)[C@@H](O[C@@H]2O[C@H](C)[C@@H](O)[C@H](N(C)C)[C@H]2O)[C@@H](CCN2C[C@H](C)C[C@H](C)C2)C[C@@H](C)C(=O)/C=C/C(C)=C/[C@@H]1CO[C@@H]1O[C@H](C)[C@@H](O)[C@@H](OC)[C@H]1OC | -0.718% | inactive | inactive
CCN(CC)CC#CCOC(=O)C(O)(c1ccccc1)C1CCCCC1 (centres undefined) | 13% | 8.91 µM (active) | 17.8 µM (active)
O=c1[nH]c(=O)n([C@H]2C[C@H](O)[C@@H](CO)O2)cc1/C=C/Br | -6.99% | inactive | inactive
CC[C@@]1([C@@H]2O[C@@H]([C@H]3O[C@@](O)(CO)[C@H](C)C[C@@H]3C)C[C@@H]2C)CC[C@H]([C@]2(C)CC[C@]3(C[C@H](O)[C@@H](C)[C@@H]([C@@H](C)[C@@H](OC)[C@H](C)C(=O)O)O3)O2)O1 (stereo in doubt) | -15.4% | inactive | inactive
COC(=O)C[C@](O)(CCCC(C)(C)O)C(=O)O[C@@H]1C(OC)=CC23CCCN2CCc2cc4c(cc2[C@H]13)OCO4 (some centres undefined) | -15.5% | inactive | inactive

SMILES | max activation [1] | Potency [2] | Potency [3]
NS(=O)(=O)c1cc(Cl)c(Cl)c(S(N)(=O)=O)c1 | -2.98% | inactive | inactive
CC12CCC(C[N+](C)(CCC[N+](C)(C)C)C1)C2(C)C (centres undefined) | -1.76% | inactive | inactive
NC(N)=NCc1cccc(I)c1 | -16.9% | inactive | inactive
N[C@H](CO)C(=O)O | -0.898% | inactive | inactive
O=C[C@H](O)[C@@H](O)[C@@H](O)[C@H](O)CO | -2.08% | inactive | inactive
Cc1cn([C@H]2C[C@H](O)[C@@H](CO)O2)c(=O)[nH]c1=O | -1.3% | inactive | inactive
CO/N=C(\C(=O)N[C@@H]1C(=O)N2C(C(=O)[O-])=C(C[n+]3ccc(N)n3CCO)CS[C@H]12)c1csc(N)n1 | -1.9% | inactive | inactive
C[S+](C)CCC(N)C(=O)O (centres undefined) | -3.19% | inactive | inactive
O=C1C2CC3CC1CC(O)(C3)C2 | -3.68% | inactive | inactive
C[C@@H]1O[C@@H](OC[C@H]2O[C@@H](Oc3c(-c4ccc(OCCO)c(OCCO)c4)oc4cc(OCCO)cc(O)c4c3=O)[C@H](O)[C@@H](O)[C@@H]2O)[C@H](O)[C@H](O)[C@H]1O | -1.87% | inactive | inactive
CCN(CC)C(=O)c1cccnc1 | -3.83% | inactive | inactive
CO/N=C(\C(=O)N[C@@H]1C(=O)N2C(C(=O)O)=C(C[N+]3(C)CCCC3)CS[C@H]12)c1csc(N)n1 | -0.506% | inactive | inactive
NCC1CCC(C(=O)O)CC1 (centres undefined) | -1.27% | inactive | inactive
C[C@H](NCCc1ccc(O)cc1)[C@H](O)c1ccc(O)cc1 | -4.49% | inactive | inactive
CCCCCCOC(=O)c1cccnc1 | -0.199% | inactive | inactive
Cc1cnc(C(=O)O)c[n+]1[O-] | -2.61% and 6.98% and -0.594% | inactive | inactive
